Experimental data taken from PubChem BioAssay (NCI).
Compounds without any hit were thinned out: in the full panel of roughly 79,000, 15% have a hit. Calls of active or inactive are those of the source. Cut-off read from the data, not from the text of the source: active = growth inhibition above about 70%; inactive = the rest.

Columns and labels:
[1] = NCI Yeast Anticancer Drug Screen. Data for the rad14 strain (AID 159);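 note: 0% = growth of vehicle-treated control cultures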; settings: S. cerevisiae rad14 strain growth inhibition, stronger effect = higher value
Summary of the method: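 Test compounds were applied to a repair-deficient yeast strain. Its growth was then compared with that of cultures given vehicle alone, and inhibition was expressed relative to those controls.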

[2] = NCI Yeast Anticancer Drug Screen. Data for the sgs1 mgt1 strain (AID 161);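 note: 0% = growth of cultures given vehicle only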; settings: S. cerevisiae sgs1 mgt1 strain, stronger effect = higher value
Summary of the method: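 Yeast cells carrying a defined DNA-repair defect were exposed to test compounds. Growth inhibition was measured relative to vehicle-treated controls.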

[3] = NCI Yeast Anticancer Drug Screen. Data for the CLN2oe strain (AID 163);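 note: 0% = growth of vehicle-only control cultures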; settings: S. cerevisiae CLN2oe strain, stronger effect = higher value
Summary of the method: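 Whole-cell yeast growth assay. A strain engineered for altered cell-cycle control received compound, and inhibition relative to vehicle-treated cultures was recorded.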

[4] = NCI Yeast Anticancer Drug Screen. Data for the cln2 rad14 strain (AID 165);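 note: 0% = growth equal to vehicle treated cultures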; settings: S. cerevisiae cln2 rad14 strain, stronger effect = higher value
Summary of the method: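 Yeast strain cln2 rad14, bearing defects in cell cycle control and DNA repair, serves as the test system; values reflect growth inhibition compared with vehicle.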

[5] = NCI Yeast Anticancer Drug Screen. Data for the bub3 strain (AID 167); settings: S. cerevisiae bub3 mutant strain, stronger effect = higher value
Summary of the method: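 Yeast carrying a defined mutation is treated with each compound, and growth is compared with that of vehicle-exposed cells to give inhibition.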

[6] = NCI Yeast Anticancer Drug Screen. Data for the wt2 strain (AID 169);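 note: 0% = growth of vehicle-treated yeast cultures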; settings: S. cerevisiae wt2 strain growth inhibition, stronger effect = higher value
Summary of the method: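 Treated yeast vs. vehicle-treated yeast: growth inhibition determined.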

[7] = NCI Yeast Anticancer Drug Screen. Data for the mlh1 strain (AID 171);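 note: 0% = growth of vehicle-treated control cultures of the same strain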; settings: S. cerevisiae mlh1 strain growth inhibition, stronger effect = higher value
Summary of the method: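 A yeast strain with a defined genetic lesion serves as the test organism. Cultures receive compound or vehicle, and growth is measured.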

[8] = NCI Yeast Anticancer Drug Screen. Data for the sgs1 strain (AID 173);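 note: 0% = growth of vehicle-only control cultures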; settings: S. cerevisiae sgs1 mutant, stronger effect = higher value
Summary of the method: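 A genetically defined yeast mutant is incubated with the test compound, and its growth is compared to that of the same strain given vehicle.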

[9] = NCI Yeast Anticancer Drug Screen. Data for the mlh1 rad18 strain (AID 175); settings: S. cerevisiae mlh1 rad18 strain growth inhibition, stronger effect = higher value
Summary of the method: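 Steps: expose repair-defective yeast to compound; measure growth; express inhibition against vehicle-treated controls.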

[10] = NCI Yeast Anticancer Drug Screen. Data for the rad18 strain (AID 177); settings: S. cerevisiae rad18 mutant growth inhibition, stronger effect = higher value
Summary of the method: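 Measured value is growth inhibition of a yeast strain bearing a DNA repair alteration, referenced to vehicle-treated cells.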

[11] = NCI Yeast Anticancer Drug Screen. Data for the wt1 strain (AID 149);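 note: 0% = growth of vehicle-treated wt1 cultures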; settings: S. cerevisiae wt1 strain (SPY 50644) growth inhibition, stronger effect = higher value
Summary of the method: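 wt1 yeast, compound-treated; % growth inhibition vs vehicle control.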

[12] = NCI Yeast Anticancer Drug Screen. Data for the rad50EPP+ strain (AID 151);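 note: 0% = growth of vehicle-treated control cultures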; settings: S. cerevisiae rad50 mutant strain, stronger effect = higher value
Summary of the method: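 Read-out is yeast growth inhibition relative to vehicle; cells used were the rad50EPP+ strain.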

[13] = NCI Yeast Anticancer Drug Screen. Data for the mgt1 strain (AID 153); settings: S. cerevisiae mgt1 mutant growth inhibition, stronger effect = higher value
Summary of the method: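 Measured: inhibition of mgt1 yeast growth by compound, normalized to vehicle-treated cultures.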

[14] = NCI Yeast Anticancer Drug Screen. Data for the rad50 strain (AID 155);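 note: 0% = growth of vehicle-only cultures of the same strain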; settings: S. cerevisiae rad50 strain growth inhibition, stronger effect = higher value
Summary of the method: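 Genetically altered yeast (DNA repair pathway); compound treatment; growth inhibition vs vehicle ctrl.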

[15] = NCI Yeast Anticancer Drug Screen. Data for the mec2-1 strain (AID 157); settings: S. cerevisiae mec2-1 strain, stronger effect = higher value
Summary of the method: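 Using mec2-1 yeast: add compound, measure growth, express inhibition versus vehicle-treated cultures.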

[16] = at 5.0 µM (retest, dose inferred, filed as 0.5)
[17] = at 50.0 µM (retest, dose inferred, filed as 5.0)

Measured: growth inhibition

Cc1cc(I)ccc1N
inactive: [2]; [16] -1% | [3]; at 1.2 µM -10% | [3]; at 3.7 µM -15% | [3]; at 11.0 µM -3% | [4]; [16] 46% | [4]; at 50.0 µM 62.1% | [5]; at 1.2 µM 1% | [5]; at 3.7 µM -7% | [5]; [16] 27% | [5]; at 11.0 µM 11% | [6]; at 1.2 µM -28% | [6]; at 3.7 µM -10% | [6]; at 11.0 µM -13% | [7]; at 1.2 µM 25% | [7]; at 3.7 µM 13% | [7]; at 11.0 µM 10% | [8]; at 1.2 µM 19% | [8]; at 3.7 µM 5% | [8]; at 11.0 µM 4% | [9]; [16] 41% | [10]; at 1.2 µM -18% | [10]; at 3.7 µM -4% | [10]; at 11.0 µM -15%
active: [1]; at 100.0 µM 92% | [2]; [17] 92% | [2]; at 50.0 µM 89.3% | [3]; at 33.0 µM 79% | [3]; at 100.0 µM 86% | [4]; [17] 93% | [5]; at 33.0 µM 90% | [5]; [17] 90% | [5]; at 50.0 µM 86.8% | [5]; at 100.0 µM 94% | [6]; at 33.0 µM 88% | [6]; at 100.0 µM 94% | [7]; at 33.0 µM 89% | [7]; at 100.0 µM 92% | [8]; at 33.0 µM 90% | [8]; at 100.0 µM 91% | [9]; [17] 73% | [9]; at 50.0 µM 85.6% | [10]; at 33.0 µM 85% | [10]; at 100.0 µM 87%

CC1(C)[C@@H]2CC[C@]1(C)[C@H](OC(=O)CSC#N)C2
active: [11]; at 100.0 µM 96% | [13]; at 33.0 µM 90% | [13]; at 100.0 µM 98% | [14]; [17] 98% | [14]; at 50.0 µM 99% | [14]; at 100.0 µM 96% | [15]; at 33.0 µM 86% | [15]; [17] 98% | [15]; at 50.0 µM 98% | [15]; at 100.0 µM 97% | [1]; at 100.0 µM 97% | [2]; [17] 97% | [2]; at 50.0 µM 98.6% | [3]; at 100.0 µM 95% | [4]; [17] 91% | [4]; at 50.0 µM 94.8% | [5]; at 33.0 µM 81% | [5]; [17] 99% | [5]; at 50.0 µM 99% | [5]; at 100.0 µM 96% | [6]; at 33.0 µM 89% | [6]; at 100.0 µM 97% | [7]; at 33.0 µM 73% | [7]; at 100.0 µM 98% | [8]; at 33.0 µM 94% | [8]; at 100.0 µM 97% | [9]; [17] 98% | [9]; at 50.0 µM 98.8% | [10]; at 33.0 µM 92% | [10]; at 100.0 µM 96%
inactive: [11]; at 1.2 µM 1% | [11]; at 3.7 µM 4% | [11]; at 11.0 µM 14% | [11]; at 33.0 µM 61% | [12]; at 1.2 µM -1% | [12]; at 3.7 µM 4% | [12]; at 11.0 µM 9% | [12]; at 33.0 µM 24% | [12]; at 100.0 µM 50% | [13]; at 1.2 µM 1% | [13]; at 3.7 µM 2% | [13]; at 11.0 µM 23% | [14]; at 1.2 µM 1% | [14]; at 3.7 µM 1% | [14]; [16] -5% | [14]; at 11.0 µM 20% | [14]; at 33.0 µM 68% | [15]; at 1.2 µM 4% | [15]; at 3.7 µM 8% | [15]; [16] 8% | [15]; at 11.0 µM 27% | [1]; at 1.2 µM -2% | [1]; at 3.7 µM -1% | [1]; at 11.0 µM 12% | [1]; at 33.0 µM 43% | [2]; [16] 28% | [3]; at 1.2 µM -3% | [3]; at 3.7 µM -1% | [3]; at 11.0 µM 1% | [3]; at 33.0 µM 47% | [4]; [16] 34% | [5]; at 1.2 µM 2% | [5]; at 3.7 µM 13% | [5]; [16] 14% | [5]; at 11.0 µM -19% | [6]; at 1.2 µM 1% | [6]; at 3.7 µM 5% | [6]; at 11.0 µM 25% | [7]; at 1.2 µM 7% | [7]; at 3.7 µM 9% | [7]; at 11.0 µM 29% | [8]; at 1.2 µM 9% | [8]; at 3.7 µM 23% | [8]; at 11.0 µM 66% | [9]; [16] 9% | [10]; at 1.2 µM 9% | [10]; at 3.7 µM 14% | [10]; at 11.0 µM 28%

O=C([O][Sn]([O]C(=O)c1ccccc1)([c]1ccccc1)[c]1ccccc1)c1ccccc1
active: [11]; at 100.0 µM 78% | [13]; at 100.0 µM 86% | [14]; at 100.0 µM 88% | [15]; at 50.0 µM 76.8% | [15]; at 100.0 µM 87% | [1]; at 100.0 µM 82% | [2]; [17] 73% | [4]; [17] 77% | [5]; [17] 87% | [5]; at 100.0 µM 83% | [6]; at 33.0 µM 81% | [6]; at 100.0 µM 97% | [7]; at 100.0 µM 86% | [8]; at 100.0 µM 84% | [9]; [17] 76% | [10]; at 100.0 µM 88%
inactive: [11]; at 1.2 µM 0% | [11]; at 3.7 µM 4% | [11]; at 11.0 µM -4% | [11]; at 33.0 µM 9% | [12]; at 1.2 µM 30% | [12]; at 3.7 µM 18% | [12]; at 11.0 µM 24% | [12]; at 33.0 µM 21% | [12]; at 100.0 µM 18% | [13]; at 1.2 µM 1% | [13]; at 3.7 µM 14% | [13]; at 11.0 µM 20% | [13]; at 33.0 µM 43% | [14]; at 1.2 µM 20% | [14]; at 3.7 µM 30% | [14]; [16] 4% | [14]; at 11.0 µM 27% | [14]; at 33.0 µM 40% | [14]; [17] 26% | [14]; at 50.0 µM 68.5% | [15]; at 1.2 µM 21% | [15]; at 3.7 µM 16% | [15]; [16] 12% | [15]; at 11.0 µM 16% | [15]; at 33.0 µM 37% | [15]; [17] 52% | [1]; at 1.2 µM 32% | [1]; at 3.7 µM 23% | [1]; at 11.0 µM 30% | [1]; at 33.0 µM 35% | [2]; [16] -11% | [2]; at 50.0 µM 56.4% | [3]; at 1.2 µM 15% | [3]; at 3.7 µM 16% | [3]; at 11.0 µM 10% | [3]; at 33.0 µM 23% | [3]; at 100.0 µM 57% | [4]; [16] -1% | [4]; at 50.0 µM 60% | [5]; at 1.2 µM 8% | [5]; at 3.7 µM 2% | [5]; [16] -14% | [5]; at 11.0 µM 10% | [5]; at 33.0 µM 30% | [5]; at 50.0 µM 58.5% | [6]; at 1.2 µM 8% | [6]; at 3.7 µM 1% | [6]; at 11.0 µM 20% | [7]; at 1.2 µM 1% | [7]; at 3.7 µM 14% | [7]; at 11.0 µM 20% | [7]; at 33.0 µM 43% | [8]; at 1.2 µM 28% | [8]; at 3.7 µM 26% | [8]; at 11.0 µM 30% | [8]; at 33.0 µM 45% | [9]; [16] 11% | [9]; at 50.0 µM 50.1% | [10]; at 1.2 µM 0% | [10]; at 3.7 µM -4% | [10]; at 11.0 µM -2% | [10]; at 33.0 µM 43%
